# Biological target: Calcium/calmodulin-dependent protein kinase type II subunit gamma (Homo sapiens) (UniProt Q13555)
# Settings: at 10 µM
# Sequence of Calcium/calmodulin-dependent protein kinase type II subunit gamma (Homo sapiens) (Q13555 whole entry): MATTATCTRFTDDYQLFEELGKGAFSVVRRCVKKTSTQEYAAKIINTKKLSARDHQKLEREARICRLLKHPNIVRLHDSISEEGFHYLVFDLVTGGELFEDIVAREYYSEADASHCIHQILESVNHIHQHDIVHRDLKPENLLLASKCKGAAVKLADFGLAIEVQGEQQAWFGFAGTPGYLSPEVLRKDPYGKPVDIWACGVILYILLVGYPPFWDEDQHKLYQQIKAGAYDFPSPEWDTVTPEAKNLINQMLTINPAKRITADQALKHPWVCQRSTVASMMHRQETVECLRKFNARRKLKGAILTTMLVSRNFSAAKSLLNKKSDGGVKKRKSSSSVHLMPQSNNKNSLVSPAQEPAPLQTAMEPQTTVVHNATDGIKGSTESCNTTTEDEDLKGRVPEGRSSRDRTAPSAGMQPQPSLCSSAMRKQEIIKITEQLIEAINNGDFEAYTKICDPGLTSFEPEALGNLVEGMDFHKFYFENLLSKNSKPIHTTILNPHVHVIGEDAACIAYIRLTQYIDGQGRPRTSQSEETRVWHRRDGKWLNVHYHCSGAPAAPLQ
row,Structure (SMILES),residual activity [%]
1,O=C1NC(=O)c2c1c1c3ccccc3[nH]c1c1[nH]c3cc(Br)ccc3c21,21
2,NC(=O)c1ccc2[nH]c(-c3ccc(Oc4ccc(Cl)cc4)cc3)nc2c1,58
3,Cc1cncc2cccc(S(=O)(=O)N3CCCN(C(=O)CN)C[C@H]3C)c12,64
4,CCN(CC)CCCCN1c2ccccc2Oc2ccc(Cl)cc21,97
5,COc1ccc(CNc2nc(N(CCO)CCO)nc3c2ncn3C(C)C)cc1,63
6,Cc1ccc(S(=O)(=O)/C=C/C#N)cc1,94
7,CO[C@H]1C[C@@H]2CC[C@@H](C)[C@@](O)(O2)C(=O)C(=O)N2CCCC[C@H]2C(=O)O[C@H]([C@H](C)C[C@@H]2CC[C@@H](O)[C@H](OC)C2)CC(=O)[C@H](C)/C=C(\C)[C@@H](O)[C@@H](OC)C(=O)[C@H](C)C[C@H](C)/C=C/C=C/C=C/1C,96
8,CO[C@H]1[C@@H](OC)C[C@H](C)[C@@H](OC)C2=CC(=O)C=C(NC(=O)/C(C)=C/C=C/[C@H](OC)[C@@H](OC(N)=O)/C(C)=C/[C@@H]1C)C2=O,100
9,CC[n+]1c(/C=C/N(C)c2ccccc2)n(-c2ccccc2)c2ccc(-c3nc4ccccc4s3)cc21,99
10,Cc1ccc(NC2=CC(=O)c3sc(C)nc3C2=O)cc1,98
11,Oc1ccc(-c2nc(-c3ccc(F)cc3)c(-c3ccncc3)[nH]2)cc1,89
12,Nc1n[nH]c2nnc(-c3c(-c4ccccc4)nn4ccccc34)cc12,92
13,CCOc1cc2ncnc(Nc3cccc(Br)c3)c2cc1OCC,40
14,N#Cc1cnc2cnc(NCc3cccnc3)cc2c1Nc1ccc(F)c(Cl)c1,-1
15,CNc1cc2c(Nc3cccc(Br)c3)ncnc2cn1,32
16,Ic1cccc(CSc2nnc(-c3ccncc3)o2)c1,74
17,O=C1NC(=O)/C(=C/c2ccc3c(c2)OC(F)(F)O3)S1,86
18,CC(=O)c1ccc(N2CCOCC2)cc1O,96

row,Structure (SMILES),residual activity [%]
1,CO[C@@H]1[C@H](N(C)C(=O)c2ccccc2)C[C@H]2O[C@]1(C)n1c3ccccc3c3c4c(c5c6ccccc6n2c5c31)C(=O)NC4,-1
2,CC(C)n1cnc2c(NCc3ccccc3)nc(NCCCO)nc21,59
3,COc1cc2ncnc(Nc3ccc(Oc4ccccc4)cc3)c2cc1OC,102
4,O=C(Nc1cccc(Nc2cc(Nc3cccc(C(F)(F)F)c3)ncn2)c1)C1CC1,74
5,COc1ccc(OC)c2c(=S)c3ccccc3[nH]c12,54
6,Cn1nc2c3c(cccc31)C(=O)c1ccccc1-2,37
7,Nc1ccc2ncnc(NCCc3ccc(Oc4ccccc4)cc3)c2c1,11
8,CN(C)c1ccc(/C=C2\C(=O)Nc3ccccc32)cc1,46
9,O=C1Nc2cc(Br)ccc2/C1=C1/Nc2ccccc2/C1=N\O,2
10,Nc1nc(Nc2ccc(S(N)(=O)=O)cc2)nn1C(=S)Nc1c(F)cccc1F,0
11,N#C/C(=C(\N)Sc1ccc(N)cc1)c1ccccc1C(F)(F)F,86
12,COc1cc2ncnc(Nc3ccc(O)c(Br)c3)c2cc1OC,18
13,O=C1NC(=O)/C(=C\c2ccc3nccnc3c2)S1,34
14,Cc1nc2cc3nc(-c4cccs4)cnc3cc2n1C,84
15,COc1cc2ncnc(N3CCN(C(=O)Nc4ccc(Oc5ccccc5)cc4)CC3)c2cc1OC,100
16,Nc1cccc(-c2cc3c(Oc4cccc(O)c4)ncnc3[nH]2)c1,10
17,COc1cccc(-c2cc(=O)c3ccccc3o2)c1N,98

# Biological target: Calcium/calmodulin-dependent protein kinase type II subunit delta (Homo sapiens) (UniProt Q13557)
# Settings: at 1 µM
# Sequence of Calcium/calmodulin-dependent protein kinase type II subunit delta (Homo sapiens) (Q13557 whole entry): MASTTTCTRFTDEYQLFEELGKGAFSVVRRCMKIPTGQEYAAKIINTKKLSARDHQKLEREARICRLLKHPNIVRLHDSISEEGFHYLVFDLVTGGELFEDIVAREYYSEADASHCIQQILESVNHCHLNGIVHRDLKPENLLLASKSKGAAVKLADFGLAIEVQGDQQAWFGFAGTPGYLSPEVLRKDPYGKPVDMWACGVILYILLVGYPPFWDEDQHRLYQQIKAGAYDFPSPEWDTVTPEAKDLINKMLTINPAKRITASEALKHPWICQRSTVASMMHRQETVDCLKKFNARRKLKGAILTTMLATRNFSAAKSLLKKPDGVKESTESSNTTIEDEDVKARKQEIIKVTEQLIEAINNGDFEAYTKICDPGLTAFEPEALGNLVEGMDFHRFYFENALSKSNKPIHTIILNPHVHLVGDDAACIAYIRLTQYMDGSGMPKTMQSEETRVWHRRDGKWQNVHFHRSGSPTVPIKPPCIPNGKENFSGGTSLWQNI
row,Structure (SMILES),residual activity [%]
1,O=C1NC(=O)c2c1c1c3ccccc3[nH]c1c1[nH]c3cc(Br)ccc3c21,15
2,NC(=O)c1ccc2[nH]c(-c3ccc(Oc4ccc(Cl)cc4)cc3)nc2c1,91
3,Cc1cncc2cccc(S(=O)(=O)N3CCCN(C(=O)CN)C[C@H]3C)c12,98
4,CCN(CC)CCCCN1c2ccccc2Oc2ccc(Cl)cc21,112
5,COc1ccc(CNc2nc(N(CCO)CCO)nc3c2ncn3C(C)C)cc1,92
6,Cc1ccc(S(=O)(=O)/C=C/C#N)cc1,104
7,CO[C@H]1C[C@@H]2CC[C@@H](C)[C@@](O)(O2)C(=O)C(=O)N2CCCC[C@H]2C(=O)O[C@H]([C@H](C)C[C@@H]2CC[C@@H](O)[C@H](OC)C2)CC(=O)[C@H](C)/C=C(\C)[C@@H](O)[C@@H](OC)C(=O)[C@H](C)C[C@H](C)/C=C/C=C/C=C/1C,109
8,CO[C@H]1[C@@H](OC)C[C@H](C)[C@@H](OC)C2=CC(=O)C=C(NC(=O)/C(C)=C/C=C/[C@H](OC)[C@@H](OC(N)=O)/C(C)=C/[C@@H]1C)C2=O,102
9,CC[n+]1c(/C=C/N(C)c2ccccc2)n(-c2ccccc2)c2ccc(-c3nc4ccccc4s3)cc21,109
10,Cc1ccc(NC2=CC(=O)c3sc(C)nc3C2=O)cc1,95
11,Oc1ccc(-c2nc(-c3ccc(F)cc3)c(-c3ccncc3)[nH]2)cc1,98
12,Nc1n[nH]c2nnc(-c3c(-c4ccccc4)nn4ccccc34)cc12,94
13,CCOc1cc2ncnc(Nc3cccc(Br)c3)c2cc1OCC,85
14,N#Cc1cnc2cnc(NCc3cccnc3)cc2c1Nc1ccc(F)c(Cl)c1,-1
15,CNc1cc2c(Nc3cccc(Br)c3)ncnc2cn1,85
16,Ic1cccc(CSc2nnc(-c3ccncc3)o2)c1,73
17,O=C1NC(=O)/C(=C/c2ccc3c(c2)OC(F)(F)O3)S1,106
18,CC(=O)c1ccc(N2CCOCC2)cc1O,102

row,Structure (SMILES),residual activity [%]
1,CO[C@@H]1[C@H](N(C)C(=O)c2ccccc2)C[C@H]2O[C@]1(C)n1c3ccccc3c3c4c(c5c6ccccc6n2c5c31)C(=O)NC4,5
2,CC(C)n1cnc2c(NCc3ccccc3)nc(NCCCO)nc21,86
3,COc1cc2ncnc(Nc3ccc(Oc4ccccc4)cc3)c2cc1OC,105
4,O=C(Nc1cccc(Nc2cc(Nc3cccc(C(F)(F)F)c3)ncn2)c1)C1CC1,97
5,COc1ccc(OC)c2c(=S)c3ccccc3[nH]c12,95
6,Cn1nc2c3c(cccc31)C(=O)c1ccccc1-2,85
7,Nc1ccc2ncnc(NCCc3ccc(Oc4ccccc4)cc3)c2c1,31
8,CN(C)c1ccc(/C=C2\C(=O)Nc3ccccc32)cc1,89
9,O=C1Nc2cc(Br)ccc2/C1=C1/Nc2ccccc2/C1=N\O,1
10,Nc1nc(Nc2ccc(S(N)(=O)=O)cc2)nn1C(=S)Nc1c(F)cccc1F,0
11,N#C/C(=C(\N)Sc1ccc(N)cc1)c1ccccc1C(F)(F)F,62
12,COc1cc2ncnc(Nc3ccc(O)c(Br)c3)c2cc1OC,79
13,O=C1NC(=O)/C(=C\c2ccc3nccnc3c2)S1,76
14,Cc1nc2cc3nc(-c4cccs4)cnc3cc2n1C,106
15,COc1cc2ncnc(N3CCN(C(=O)Nc4ccc(Oc5ccccc5)cc4)CC3)c2cc1OC,104
16,Nc1cccc(-c2cc3c(Oc4cccc(O)c4)ncnc3[nH]2)c1,42
17,COc1cccc(-c2cc(=O)c3ccccc3o2)c1N,101

# From ChEMBL document CHEMBL2218924, “A broad activity screen in support of a chemogenomic map for kinase signalling research and drug discovery” (Biochem J, 2013)
